Reference: PubChem BioAssay (NCI)
Several values for one entry are separate records, joined by “and”; a condition that tells them apart may be missing. Equal values may be shown once. Compounds without any hit were thinned out: in the full panel of roughly 83,000, 20% have a hit.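 Values shown are percent growth following 48 h exposure of cells in 96-well plates to a single concentration of compound; below 10 was considered active.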 Activity calls are given as the source filed them.

Key:
Assay in all cases: NCI-60 one-dose screen, 48 h (100 = growth as untreated, 0 = no growth, -100 = all killed)
Conditions in all cases: 10 µM unless noted
HCT-15 colon = test system: HCT-15 colon
HT29 colon = test system: HT29 colon
SNB-75 CNS = test system: SNB-75 CNS
SNB-19 CNS = test system: SNB-19 CNS
U251 CNS = test system: U251 CNS
PC-3 prostate = test system: PC-3 prostate
SK-MEL-5 melanoma = test system: SK-MEL-5 melanoma
UACC-62 melanoma = test system: UACC-62 melanoma
LOX IMVI melanoma = test system: LOX IMVI melanoma
SK-MEL-28 melanoma = test system: SK-MEL-28 melanoma

Measured: growth

O=C(Nc1ccc(Cl)cc1)c1cc2ccccc2cc1O
14% (inactive) and 0.898% (active): SK-MEL-5 melanoma
inactive: HCT-15 colon 12.8% and 15.8% | SNB-75 CNS 52.6% and 53.1% | SNB-19 CNS 37.7% and 29.6% | UACC-62 melanoma 28.3% and 35.1% | LOX IMVI melanoma 37.3% and 12% | SK-MEL-28 melanoma 43.8% and 45.1%
94.7% (inactive) and 8.61% (active): HT29 colon
21.2% (inactive) and -8.1% (active): U251 CNS
11.5% (inactive) and -13.1% (active): PC-3 prostate

Oc1ccc(/C=C/c2ccccc2)cc1
inactive: HCT-15 colon 67.1% and 68.2% | HT29 colon 104% and 84.8% | SNB-75 CNS 68.7% and 83.4% | SNB-19 CNS 84.1% and 91.2% | U251 CNS 67.7% and 53.5% | PC-3 prostate 70% and 43.8% | SK-MEL-5 melanoma 56.1% and 55.7% | UACC-62 melanoma 56.3% and 53.4% | LOX IMVI melanoma 55.6% and 68.9% | SK-MEL-28 melanoma 97.5% and 99.8%

N#CC(C#N)=C/C=C/c1cccc([N+](=O)[O-])c1
inactive: SNB-75 CNS 68.2% and 11.3% | SNB-19 CNS 51.3% and 41.4%
14.5% (inactive) and 0.0705% (active): PC-3 prostate
10% (inactive) and -22.7% (active): U251 CNS
active: HCT-15 colon -6.94% and -31.6% | HT29 colon -19.6% and -39.5% | SK-MEL-5 melanoma 8.16% and -10.6% | UACC-62 melanoma -51.7% and -61.6% | LOX IMVI melanoma -29.1% and -78.9% | SK-MEL-28 melanoma 5.56% and -41.8%

O=C(Nc1cccc(Cl)c1)c1cc2ccccc2cc1O
16.3% (inactive) and 9.55% (active): HCT-15 colon
13% (inactive) and 6.25% (active): U251 CNS
active: PC-3 prostate 1.88% and -4.44% | SK-MEL-5 melanoma -14.7% and -23.9%
inactive: HT29 colon 104% and 60.1% | SNB-75 CNS 45.7% and 33.6% | SNB-19 CNS 13.2% | UACC-62 melanoma 13.8% and 18.4% | LOX IMVI melanoma 25.3% and 11% | SK-MEL-28 melanoma 35.7% and 42%

NC(=O)NO
inactive: HCT-15 colon 106% and 72.2% | HT29 colon 104% and 70.3% | SNB-75 CNS 91.7% and 60.3% | SNB-19 CNS 105% and 69.6% | U251 CNS 96.6% and 65.5% | PC-3 prostate 106% and 72.6% | SK-MEL-5 melanoma 106% and 80.5% | UACC-62 melanoma 103% and 74.6% | LOX IMVI melanoma 101% and 59% | SK-MEL-28 melanoma 107% and 45.5%

O=C(/C=C\c1ccnc2ccccc12)c1ccc([N+](=O)[O-])cc1
70.3% (inactive) and 3.25% (active): HT29 colon
52.1% (inactive) and 9.87% (active): LOX IMVI melanoma
inactive: HCT-15 colon 87.9% and 69.7% | SNB-75 CNS 110% and 86.5% | SNB-19 CNS 90% and 86.4% | U251 CNS 95.3% and 79.6% | PC-3 prostate 93.8% and 74.7% | SK-MEL-5 melanoma 67.4% and 53.8% | UACC-62 melanoma 82.6% and 70.7% | SK-MEL-28 melanoma 104% and 92.1%

CNC(=O)c1cccnc1
inactive: HCT-15 colon 103% | HT29 colon 105% | SNB-75 CNS 92.5% | SNB-19 CNS 105% | U251 CNS 92.3% | PC-3 prostate 96.9% | SK-MEL-5 melanoma 107% | UACC-62 melanoma 113% | LOX IMVI melanoma 92.9% | SK-MEL-28 melanoma 116%
